Data on six compounds can be found in PubChem BioAssay AID504334 (NMMLSC, 2011).

Each structure is given as a SMILES string. A number with no mark means an inactive call.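 How the source made its calls: active means response relative to DMSO over 150%; inconclusive means yeast strain with under 70 recorded events; inactive means the rest.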

The nature of the experiment: AGP1-GFP expression modulators, hit retest, confirmation, cell-based, flow cytometry, S. cerevisiae, cherry pick set 3 (AID 504334).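 Further: median GFP fluorescence per well by flow cytometry over the all cells gate; ratio of sample to mean DMSO control signal so DMSO = 100% not 0%.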 The following applies: S. cerevisiae AGP1-GFP strain, 3 h, at 10 µM, active compounds read high.
For the compound `C/C(O)=C(\C#N)C(=O)Nc1cc(Br)ccc1Br`, the percent response vs DMSO was 100%. The result for `CN1CCN(c2ncnc3ccc(Br)cc23)CC1` reads 103%; that for `Cc1ccc2c(c1N)C(=O)c1ccccc1C2=O`, 105%.

Take `CCN1CCN(c2ncnc3ccc(Br)cc23)CC1`: the percent response vs DMSO is 99.8%. As for `CN(C)C(=O)Oc1ccc(Cl)c2cccnc12`, the percent response vs DMSO was 93.4%.

As for `CN(C)C(=O)Oc1ccnc2cc(Cl)ccc12`, the percent response vs DMSO is 104%.
